Laboratory results as given in PubChem BioAssay (NCI).
About 79,000 compounds went through this panel and 15% of them were active in at least one assay; those are over-represented in the sample as a whole. Activity calls are given as the source filed them. No stated cut-off is given here; in the data, active means growth inhibition above about 70%; inactive means the rest.

What was measured:
[1] = NCI Yeast Anticancer Drug Screen. Data for the rad50 strain (AID 155);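 further: 0% = growth of vehicle-only cultures of the same strain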; settings: S. cerevisiae rad50 strain growth inhibition; at 50.0 µM; hits give high values
Procedure, shortened: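 DNA repair mutant yeast, compound exposure, growth read-out; inhibition is taken relative to vehicle.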

[2] = NCI Yeast Anticancer Drug Screen. Data for the mec2-1 strain (AID 157); settings: S. cerevisiae mec2-1 strain, at 50.0 µM, hits give high values
Procedure, shortened: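 Vehicle-treated cultures served as reference for growth inhibition of compound-exposed mec2-1 yeast.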

[3] = NCI Yeast Anticancer Drug Screen. Data for the sgs1 mgt1 strain (AID 161);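 further: 0% = growth of cultures given vehicle only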; settings: S. cerevisiae sgs1 mgt1 strain, at 50.0 µM, hits give high values
Procedure, shortened: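 Test agents were incubated with a DNA-repair-mutant yeast strain. Growth was then read and compared against vehicle-treated controls.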

[4] = NCI Yeast Anticancer Drug Screen. Data for the cln2 rad14 strain (AID 165);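 further: 0% = growth equal to vehicle treated cultures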; settings: S. cerevisiae cln2 rad14 strain, at 50.0 µM, hits give high values
Procedure, shortened: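 Each compound was tested on cln2 rad14 yeast. Inhibition of growth was calculated against vehicle-exposed controls.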

[5] = NCI Yeast Anticancer Drug Screen. Data for the bub3 strain (AID 167); settings: S. cerevisiae bub3 mutant strain, at 50.0 µM, hits give high values
Procedure, shortened: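 In this screen, a yeast mutant lacking normal mitotic checkpoint function is challenged with compound. Relative growth versus vehicle gives the inhibition value.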

[6] = NCI Yeast Anticancer Drug Screen. Data for the mlh1 rad18 strain (AID 175); settings: S. cerevisiae mlh1 rad18 strain growth inhibition; at 50.0 µM; hits give high values
Procedure, shortened: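 Vehicle-treated cultures served as the reference for growth inhibition in a yeast strain carrying DNA damage repair alterations exposed to each compound.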

Measured: growth inhibition

Cc1cccc2cc3ccc4ccccc4c3cc12
inactive: [1] 29.7% | [2] 13.8% | [3] 21.9% | [4] 14.8% | [5] 4.1% | [6] 20.6%

O=C1c2ccccc2C(=O)C2C1C1C(=O)c3ccccc3C(=O)C21 (configuration not stated)
inactive: [1] -14.6% | [2] -1.5% | [3] 2.45% | [4] -20.2% | [5] -8.6% | [6] 24.6%

c1ccc(COC[C@H]2O[C@@H](c3ccccc3)C[C@@H](OCc3ccccc3)C2OCc2ccccc2)cc1 (some centres not stated)
inactive: [1] -20.3% | [2] -11.6% | [3] -1.95% | [4] -0.45% | [5] -11.6% | [6] 5.4%

Clc1cc(Cl)nc(Nc2ccc3c(c2)CCC3)n1
inactive: [1] 23.9% | [2] 10.2% | [3] -1.15% | [4] -4.2% | [5] 3.9% | [6] 39.5%

c1ccc(C2(c3ccccc3)CC([P+](c3ccccc3)(c3ccccc3)c3ccccc3)N=N2)cc1 (configuration not stated)
active: [1] 99.3% | [2] 99.6% | [3] 99.7% | [4] 99.4% | [5] 97.5% | [6] 99.5%

Nc1ccc(Br)c2ccccc12
inactive: [1] 33.4% | [2] 22.1% | [3] 16.8% | [4] 19.4% | [5] 27.3% | [6] 46.4%

CN1C(=O)C(O)(c2c3c(c(C4(O)C(=O)N(C)c5ccccc54)c4c2OCO4)OCO3)c2ccccc21 (configuration not stated)
inactive: [1] 0.45% | [2] -0.6% | [3] -28.2% | [4] -7.35% | [5] -5.2% | [6] 8.95%

CC1(C(=O)O)CCCCCCC1O (configuration not stated)
inactive: [1] 10.2% | [2] 9.55% | [3] -2.55% | [4] 8.1% | [5] -6.1% | [6] -7.9%

CCOC(=O)c1c(-c2ccccc2)nn(CC(N)=O)c1CO
inactive: [1] -15.9% | [2] -5.15% | [3] 10.4% | [4] 23.1% | [5] 18.2% | [6] -10.7%

O=C(Cl)CNS(=O)(=O)c1ccccc1
inactive: [1] 5.45% | [2] 5.1% | [3] 1% | [4] 15.8% | [5] 6.4% | [6] 1.45%

CN(C)c1ccc2c(c1)C(O)c1ccccc1-2 (configuration not stated)
inactive: [1] -7.3% | [2] -6.55% | [3] 1.1% | [4] -0.65% | [5] 19.4% | [6] 0.7%

O=C(CCc1ccccc1CO)NCCc1ccccc1
inactive: [1] 52% | [2] 20.9% | [3] -18.1% | [4] 7.8% | [5] -34.1% | [6] 3.85%

COc1ccc(C(=O)N=Nc2ccccc2)cc1
inactive: [1] 0.05% | [2] 0.7% | [3] -6.85% | [4] -49.9% | [5] 3.35% | [6] -13.1%

CSC(=S)Nc1nc2ccc(Cl)cc2s1
inactive: [1] -1.45% | [2] 6.75% | [3] 15.3% | [4] 3.15% | [5] 17.7% | [6] 3.2%

O=[N+]([O-])c1cccc(CO)c1
inactive: [1] -9.75% | [2] 17.1% | [3] -1.15% | [4] 8.6% | [5] -7.35% | [6] -5.7%

CN=C1c2ccccc2C(=O)c2c1c(O)n(-c1ccccc1)c2O
inactive: [1] 27.9% | [2] 15.3% | [3] 20.9% | [4] 21.5% | [5] 29.4% | [6] 36.8%

CN(C)C(=N)N
inactive: [1] -28.9% | [2] 6.3% | [3] -27.4% | [4] -21.6% | [5] -0.7% | [6] -18.4%

NC(=O)C(Cc1ccccc1)NC(=O)C1CCCN1 (configuration not stated)
inactive: [1] 4.2% | [2] 1.35% | [3] 2.5% | [4] -33.9% | [5] -6.1% | [6] 24.6%

O=C(c1ccc(F)cc1)c1cccc(C(=O)c2ccc(F)cc2)n1
inactive: [1] -16.8% | [2] -24% | [3] -29.9% | [4] 8.15% | [5] -3.4% | [6] -36.1%

CN/N=C(\C(=O)Nc1ccc([N+](=O)[O-])cc1[N+](=O)[O-])C1NC(=O)NC1=O (configuration not stated)
inactive: [1] 23.8% | [2] 20.1% | [3] 1.95% | [4] 5.05% | [5] 15.9% | [6] -10.9%

COc1ccc(C(=O)C(O)c2ccc(OC)cc2)cc1 (configuration not stated)
inactive: [1] 8.15% | [2] -8.65% | [3] -1.55% | [4] -16.4% | [5] -4.35% | [6] 26.1%

CN(C)CC(N)C(=O)O (configuration not stated)
inactive: [1] -4.35% | [2] -13.1% | [3] -12.2% | [4] -13.6% | [5] -21.3% | [6] -18.6%

Nc1cccc(Br)n1
inactive: [1] 16.1% | [2] -4.9% | [3] 0.45% | [4] -51.7% | [5] 7.1% | [6] 4.9%

O=C(O)C#Cc1ccc(Cl)cc1
inactive: [1] -20.1% | [2] -23.8% | [3] -17.6% | [4] -9.05% | [5] -24.4% | [6] -13.6%

C[N+](C)(Cc1cccc(Cl)c1)c1nnn[n-]1
inactive: [1] -9.75% | [2] -18.9% | [3] -7.05% | [4] -22.6% | [5] -7.4% | [6] -9.5%

Cc1ccc2c(ccc3ccccc32)n1
inactive: [1] 59.8% | [2] 16.8% | [3] 60% | [4] -4.4% | [5] 50.5% | [6] 45.4%

CCNC(=O)OC1C=CS(=O)(=O)C1 (configuration not stated)
inactive: [1] 5.25% | [2] -9.45% | [3] -0.45% | [4] -5.55% | [5] 7.95% | [6] -10.2%

CC1c2c(cc(=O)n(Cc3ccccc3)c2O)C(=O)N1Cc1ccccc1 (configuration not stated)
inactive: [1] -12.6% | [2] 16.9% | [3] 3.85% | [4] 4.75% | [5] -23.6% | [6] 8.85%

CCOC(=O)CN1C(=O)CSC1=S
inactive: [1] 42% | [2] -3.85% | [3] 24.3% | [4] 22.4% | [5] 61.4% | [6] 31.1%

C=C(CCCCCCCCC)CC(=O)SCCNC(=O)CCNC(=O)C(O)C(C)(C)COP(=O)(O)OP(=O)(O)OCC1OC(n2cnc3c(N)ncnc32)C(O)C1OP(=O)(O)O (configuration not stated)
inactive: [1] -7.95% | [2] -14.8% | [3] 0.55% | [4] -17% | [5] -19.6% | [6] 0.4%

OC(CC1CCCC(CC(O)c2ccccc2)N1CCc1ccccc1)c1ccccc1 (configuration not stated)
inactive: [1] 24.8% | [2] -1.3% | [3] 22.4% | [4] 35.4% | [5] 38.2% | [6] 21.2%

C=CCCC(C)N(C(=O)OC(C)(C)C)S(=O)(=O)c1ccc(C)cc1 (configuration not stated)
inactive: [1] 16.6% | [2] -13.2% | [3] 4.85% | [4] -9.3% | [5] -4% | [6] 0.45%

CN(C)CC(O)CO (configuration not stated)
inactive: [1] 38.5% | [2] -4% | [3] -6.5% | [4] -45.1% | [5] 21.7% | [6] 22%

COc1cccc(Oc2ccc(C)cc2)c1
inactive: [1] 17.2% | [2] -12.8% | [3] -18.6% | [4] -19.1% | [5] 8.95% | [6] -21.9%

CC(=O)Oc1ccc(C2(c3ccc(OC(C)=O)cc3)C(=O)Nc3ccccc32)cc1
inactive: [1] -11.2% | [2] -16.3% | [3] -5.85% | [4] -0.65% | [5] 20.8% | [6] -4.65%

Cc1c(C)c(C)c(CN2CCC(C)CC2)c(C)c1C
inactive: [1] -2.55% | [2] 9.85% | [3] -14.9% | [4] -17.6% | [5] 3.45% | [6] -9.1%

Cc1ccc(NC(=S)N/C=C(\c2ccccc2)S(=O)Cc2ccccc2)c(C)c1 (configuration not stated)
inactive: [1] 8% | [2] -22.1% | [3] -8% | [4] 15.7% | [5] 14.1% | [6] 1.8%

O=C1C(N=Cc2c(O)ccc3ccccc23)CON1C(c1ccccc1)(c1ccccc1)c1ccccc1 (configuration not stated)
inactive: [1] 55.5% | [2] 37.5% | [3] 28.9% | [4] 20.1% | [5] 3.55% | [6] 40.5%

Cn1c2ccccc2c2nc3ccccc3c(Cl)c21
inactive: [1] -43.5% | [2] -12.8% | [3] -49.9% | [4] -12.9% | [5] -39.9% | [6] -31.9%

COc1cccc(-c2nc3ccccc3c(=O)[nH]2)c1OC
inactive: [1] 33.2% | [2] -16.6% | [3] 10.1% | [4] 18.1% | [5] 16.5% | [6] 19.9%

CCc1nc2c(N)ncnc2o1
inactive: [1] -1.45% | [2] -1.5% | [3] -3.3% | [4] -37.3% | [5] -19.8% | [6] 11.4%

C/C(C(=O)O)=C(\C)c1ccccc1
inactive: [1] -0.7% | [2] -0.75% | [3] -0.9% | [4] -15.6% | [5] 2.1% | [6] 5.2%
